Six1-Eya2 inh: Six1/Eya2 interaction inhibition. activity change, % (no concentration beside the values). AlphaScreen GST-Six1/His-Eya2 binding, biochemical; active compounds read low. 360,000 compounds, 0.56% hits; in the data active means activity change below about -65%; inconclusive means mostly about -30% to -63%
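AlphaScreen luminescence read after one hour at 37 °C in darkness. Pin-transferred compounds met GST-Six1 and His-Eya2 protein (5X stock 250 nM/500 nM) plus glutathione donor and Ni-chelate acceptor beads (5X, 50 ug/mL).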
PKM2 act: PKM2 (human) enzyme activation. P14618. purified PKM2, Kinase-Glo ATP luminescence, activation; response scale: 0% is enzyme alone, no compound. Potency, µM (titrated, usually from 57.5 µM), for inactives: top-dose activation, actives largely listed as activators. 260,000 compounds, 0.34% hits. AID 1631; further: potency means the concentration at half of the fitted maximal effect; nearly all actives have a fitted effect of over 55% in size
Target sequence (P14618 whole entry, looked up): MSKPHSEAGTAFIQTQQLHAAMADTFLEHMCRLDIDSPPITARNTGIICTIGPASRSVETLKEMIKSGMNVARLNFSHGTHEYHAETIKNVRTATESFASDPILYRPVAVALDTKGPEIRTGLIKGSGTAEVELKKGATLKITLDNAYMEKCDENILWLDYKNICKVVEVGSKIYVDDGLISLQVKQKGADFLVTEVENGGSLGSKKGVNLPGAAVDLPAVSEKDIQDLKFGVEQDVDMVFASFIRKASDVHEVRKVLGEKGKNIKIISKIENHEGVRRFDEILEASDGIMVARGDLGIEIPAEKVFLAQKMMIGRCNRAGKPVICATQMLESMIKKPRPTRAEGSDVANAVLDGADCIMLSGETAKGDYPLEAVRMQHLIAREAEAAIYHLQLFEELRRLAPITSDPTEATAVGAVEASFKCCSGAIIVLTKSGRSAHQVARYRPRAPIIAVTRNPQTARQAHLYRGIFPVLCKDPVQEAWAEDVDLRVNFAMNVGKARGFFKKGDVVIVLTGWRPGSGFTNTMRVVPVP
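Purified hPK-M2 (>95% pure) converted ADP (0.1 mM final) to ATP with 0.5 mM PEP in 50 mM imidazole pH7.2, KCl, MgCl2, Tween 20, BSA; 1 h at room temperature. ATP detected by Kinase-Glo luminescence.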
Gal4-VP16 FLuc: counter-screen for ROR gamma inhibitors: Gal4-VP16 reporter; 310,000 compounds, 3.5% hits; Potency, µM (top dose mostly 53.6 µM), inactives show at the highest dose activity, negative = inhibition, hits mostly inhibitors; AID 2546; Drosophila S2 Gal4-VP16 UAS-luciferase, luminescence, 20 h;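 further: Gal4-VP16 expression switched on by copper sulfate through the metallothionein promoter; potency means the concentration at half of the fitted maximal effect; nearly all actives have a fitted effect of over 50% in size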
RORgamma inh: ROR gamma (mouse) transcription inhibition | P51450 | Drosophila S2 Gal4-RORgamma UAS-luciferase reporter, 20 h | Potency, µM (highest dose often 53.6 µM), inactives show top-dose activity change, negative = inhibition, usual class: inhibitors | 310,000 compounds, 5.4% hits; further: potency means the concentration at half of the fitted maximal effect; nearly all actives have a fitted effect of over 60% in size
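Using a luciferase readout, inhibitors were identified by reduced reporter activity in Drosophila cells coexpressing a copper-inducible Gal4–ROR gamma fusion and UAS-driven Photinus luciferase, incubated 20 hr after 700 uM copper sulfate.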
CtBP-E1A inh: blocks the CtBP interaction with E1A. activity change, % (no concentration beside the values). AlphaScreen GST-E1A/His-CtBP binding, 1536-well; active compounds read low. AID 651724. 340,000 compounds, 0.49% hits; in the data active means activity change below about -65%; inconclusive means mostly about -30% to -63%
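Protein mix (5X: 125 nM each GST-E1A, His-CtBP) was incubated with pinned compound 2 h at 37 deg C in dark, in 50 mM Tris pH 8.0 buffer with 300 mM NaCl. Glutathione donor and nickel acceptor beads followed; AlphaScreen signal read after 1 h.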
Starred values were filed as active, the others as inactive; ? = inconclusive; · = no result given; [ ] = remark or other dose. Most compounds without a hit are left out; they make up all but 5.6% or so of the library. Unless noted, the call rests on the fitted dose curve; in most records, active means well fitted curve in the direction sought with a large enough effect; inconclusive means small, poorly fitted or top-dose-only effect, or another doubt; inactive means no such curve, though single readings can be large; an effect the other way counts as inactive or inconclusive. On the % scale 0 is the no-effect control and ±100 the full control effect.

SMILES	Six1-Eya2 inh	PKM2 act	Gal4-VP16 FLuc	RORgamma inh	CtBP-E1A inh
CC(C)c1ccccc1OCCNC(=S)NC(=O)c1cccnc1	-1.6	8.0%	?	3.55µM*	-7.3
C=CCn1c(-c2ccncc2)n[nH]c1=S	1.8	-5.4%	-18.2%	10µM*	2.7
COC(=O)N1c2ccccc2C=Cc2ccccc21	-5.1	2.9%	4.6%	-28.1%	-11.6
Cc1ccc(NC(=O)c2cc(-c3ccccc3)nn2-c2ccccc2)cc1	19.6	-1.2%	?	8.0%[10 µM]	5.2
COc1ccc(C2/C(=C(\O)c3ccc4c(c3)CC(C)O4)C(=O)C(=O)N2Cc2cccnc2)c(OC)c1 (stereo unspecified)	1.7	-1.3%	-18.4%	-3.1%	1.2
C=CCNC(=O)/C(C#N)=C/c1ccccc1Cl	3.9	25.6%	6.2%	-41.0%	-24.5
O=C(N/N=C/c1sc(N2CCOCC2)nc1-c1ccccc1)c1ccccc1O	?	-3.7%	2.82µM*	2.24µM*	?
CN(C)c1ccc(-c2ccc3ncnc(-n4ccnc4)c3c2)cc1	·	·	12.6µM*	7.08µM*	·
C=C[C@](C)(O)CCC1C(=C)CC(OC(C)=O)C2C(C)(C)CCCC12C (stereo partly specified)	·	·	-17.4%	1.12µM*	·
C(=C\c1ccccc1)/C=N/Nc1nncc(-c2ccccc2)n1	·	6.0%	3.16µM*	2.24µM*	·
CCCCn1c(N)c(N(CCOC)C(=O)c2ccc(COc3ccccc3)o2)c(=O)[nH]c1=O	4.9	·	·	·	6.0
Cc1nn(CCCC(=O)Nc2cc(Oc3ccc(F)cc3)cc([N+](=O)[O-])c2)c(C)c1[N+](=O)[O-]	-6.3	4.3%	10µM*	?	3.7
Cc1c(Cl)cccc1NC(=S)NCc1ccc(F)cc1	-14.9	3.4%	5.01µM*	2.24µM*	-1.1
COc1ccc(NC(=O)Cn2ncn3nc(-c4ccc(OC)cc4)cc3c2=O)cc1	-5.1	·	-6.5%	-3.6%	1.2
CCN(CC(=O)Nc1ccccc1C(F)(F)F)C(=O)c1oc2ccc(OC)cc2c1C	3.7	·	·	·	-1.4
Cc1cccc(/C=N/NC(=O)c2cc(C3CC3)nc3ccccc23)n1	-15.9	·	?	?	·
CC(=O)c1cccc(NC(=S)NC(=O)c2cncc(Br)c2)c1	8.8	-0.3%	17.8µM*	10µM*	·
Cc1cccnc1CCNC(=O)c1ccc(OC2CCN(Cc3ccccn3)CC2)cc1	-0.3	1.3%	?	14.1µM*	-1.2
O=C(Nc1ccc(F)cc1)C1CCCN(C2=NS(=O)(=O)c3ccccc32)C1 (stereo unspecified)	2.5	·	·	·	1.1
COc1cccc(C(=O)NC(=S)Nc2ccc3c4c(cccc24)CC3)c1	-7.2	3.7%	11.2µM*	3.55µM*	-8.9
COc1ccc(C2CC(c3ccccc3)Nc3nc(NC(=O)c4cccs4)nn32)cc1 (stereo unspecified)	-0.5	0.4%	5.62µM*	2.82µM*	-5.9
Cc1cc(C(=O)CCl)c(C)n1CCc1ccc(F)cc1	0.0	1.7%	-85.9%	?	10.2
COc1ccc(N2CSC3=C(C#N)C(c4cccc(OC)c4OC)CC(=O)N3C2)cc1 (stereo unspecified)	-11.7	2.9%	0.9%	-44.8%	-0.5
O=C(C=C=Nc1ccccc1)C(=O)N=C=Cc1ccccc1	?	1.9%	7.08µM*	3.98µM*	-19.6
COc1ccc(Oc2cn[nH]c2-c2ccc(O)cc2O)cc1	0.8	0.7%	-5.7%	?	-3.7
SMILES	Six1-Eya2 inh	PKM2 act	Gal4-VP16 FLuc	RORgamma inh	CtBP-E1A inh
Cc1nc(NCCCn2ccnc2)c2ccccc2n1	2.4	-20.5%	-13.2%	4.4%	3.2
C(=N\Nc1nn2cnnc2c2ccccc12)/c1ccco1	-71.6*	-7.0%	-16.9%	-9.0%	-3.1
Nc1ccccc1N=Cc1ccc(-c2cccc(Cl)c2)o1	14.5	28.2µM*	12.6µM*	?	4.3
Cc1cccc(C)c1NC(=O)C1(C)CN(S(C)(=O)=O)CC(=O)N1CCc1c[nH]c2ccccc12 (stereo unspecified)	-0.7	·	·	·	-20.0
CCCCNc1c([N+](=O)[O-])cc(C)cc1[N+](=O)[O-]	-66.9*	3.0%	5.0%	14.0%	-24.9
Fc1ccc(NC(=S)N/N=C/c2cccc(Br)c2)c(F)c1	-0.8	0.7%	2.51µM*	0.708µM*	3.3
Cc1cc(F)ccc1S(=O)(=O)N1CCC2(CC1)OCCN2S(=O)(=O)c1cccs1	-10.0	·	·	·	8.7
CCn1c(/C=C/c2ccccc2)nc2ccccc2c1=O	-1.8	7.8%	-7.2%	33.4%	-17.2
Fc1ccc2nc(Nc3nc4cc5c(cc4s3)OCO5)sc2c1	2.6	3.9%	?	8.91µM*	17.5
C[C@H](CO)N1C[C@H](C)[C@@H](CN(C)S(=O)(=O)c2ccccc2C#N)OCc2cn(nn2)CCCC1=O	10.0	·	·	·	-4.2
CC(C)(C)C(=O)Nc1ccc(NC(=O)c2ccco2)nc1	4.9	-26.0%	0.562µM*	0.199µM*	0.5
C(=C/c1nccc2c1[nH]c1ccccc12)/c1ccc2c(c1)OCO2	30.0	-7.7%	-24.1%	0.891µM*	31.2
COC(=O)/C=C1/S/C(=N/NC(=O)c2ccc(OC)cc2)NC1=O	-1.0	-0.5%	?	14.1µM*	-3.4
Cc1ccc(-c2nn(-c3cccc(F)c3)cc2CNCc2cccnc2)o1	-12.4	4.7%	-2.6%	17.0%	-11.1
COc1ccc(CNC(=O)Nc2cc(C)cc(C)c2)cc1	4.1	-3.9%	-10.8%	-14.8%	·
Cc1nnc(SCc2nc3ccccc3[nH]2)s1	-4.3	15.6%	10.1%	9.3%	-1.1
COc1ccc(NCC(=O)N/N=C/C=C\c2ccccc2)cc1	-12.7	0.9%	12.6µM*	11.2µM*	-2.7
COc1cccc(-c2csc(N3CCN(C(=S)Nc4cccc(Cl)c4)CC3)n2)c1	-16.6	2.4%	17.8µM*	2.82µM*	7.7
COc1ccc(C2/C=C\CN(C(=O)C3CC3)C(Cc3ccccc3)C(=O)N2Cc2ccc(F)cc2)cc1 (stereo unspecified)	·	·	?	10µM*	·
CN(C)c1ccc(NC(=S)NC23CC4CC(CC(C4)C2)C3)cc1	-28.8	-9.0%	5.01µM*	2µM*	?
S=C(Nc1ccc(Br)cc1)NC1CCCC1	1.7	-1.1%	10µM*	6.31µM*	0.6
Cc1cc(C)c(C)c(N=Nc2nc3ccccc3n2C)c1C	-3.1	-7.5%	5.62µM*	2.24µM*	-4.6
CC(NC(=O)c1cc(COc2ccc(-n3cncn3)cc2)on1)c1ccc(F)cc1 (stereo unspecified)	-1.7	·	·	·	1.6
C=C1CCN(C(Cc2ccccc2)C(=O)NCc2ccc(Cl)c(Cl)c2)S(=O)(=O)c2ccccc21 (stereo unspecified)	·	·	1.2%	-0.5%	·
Cc1ccn(CCC(=O)NC2CC(C)(C)Cc3c2cnn3-c2ccccc2C)n1 (stereo unspecified)	-2.6	·	-2.2%	9.3%	4.1
